# Screening results (PubChem BioAssay)
# This is a sample that favours compounds with a hit; in the whole collection about 3.5% have one here.
# TEAD-YAP block = TEAD-YAP interaction inhibition | HEK-TIYL cells, TEAD-Gal4/YAP UAS-luciferase luminescence | inhibition, % at 9.12 µM | actives 1.4% (n = 640,000); in the data active means inhibition above about 32%;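 further: 0% = median of test compound wells and 100% = reference inhibitor wells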
# GPR151 activ = activators of human GPR151. PathHunter beta-arrestin GPR151 cells, luminescence. activation, % at 11.2 µM. AID 1508602. actives 1% (n = 650,000). Q8TDV0; in the data active means activation above about 4.9%;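 further: 0% = median of compound wells and 100% = cells with positive control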
# MITF inh = human MITF inhibition, primary screen; O75030; AlphaScreen MITF homodimerization, bead proximity signal; inhibition, % at 2.6 µM; actives 0.91% (n = 650,000); in the data active means inhibition above about 50%;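 further: 0% = vehicle wells with protein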
# FBW7 act = human FBW7 E3 ligase activation, primary screen. actives 0.13% (n = 650,000). normalized activity (activation), % at 26.1 µM. AlphaScreen FBW7–phospho-cyclin E peptide binding, activator screen. AID 1259310; in the data active means normalized activity above about 1.9%;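 further: purified mutant Fbw7 with reduced substrate affinity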
# GPR151 conf act = confirmation of human GPR151 activators. GPR151 PathHunter beta-arrestin cells, luminescence, 90 min; % of EA-reagent control over plate median. AID 1508609. shares compounds with GPR151 activ. 6,700 tested, under 10 active. activation, % at 11.2 µM;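 active means mean percent activation across replicates above the confirmation screen cutoff of 4.91%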
# GPR119 counter = GPR119 activation, counter-screen for GPR151 activators; shares compounds with GPR151 activ; GPR119 PathHunter beta-arrestin cells, luminescence, 90 min; 0 = compound-well median, 100 = enzyme-acceptor control; activation, % at 11.2 µM; AID 1508611; actives 0.3% (n = 6,700);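 active means mean percent activation in the counterscreen above 29.09%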;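 further: counterscreen on off-target GPR119 to flag nonselective hits from the GPR151 activator screen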
# Target sequence (Q8TDV5 whole entry, looked up): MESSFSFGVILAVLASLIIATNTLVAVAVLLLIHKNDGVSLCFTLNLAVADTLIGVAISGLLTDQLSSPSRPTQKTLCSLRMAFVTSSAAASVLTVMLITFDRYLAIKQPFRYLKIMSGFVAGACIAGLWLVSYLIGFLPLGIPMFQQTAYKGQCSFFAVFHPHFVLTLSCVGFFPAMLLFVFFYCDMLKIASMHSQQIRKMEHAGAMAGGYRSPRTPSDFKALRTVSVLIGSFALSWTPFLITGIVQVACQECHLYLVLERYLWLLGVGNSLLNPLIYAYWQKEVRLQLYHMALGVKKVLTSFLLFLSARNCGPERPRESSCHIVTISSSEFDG
# Starred values were filed as active, the others as inactive; nt = not tested or not shown.
SMILES,TEAD-YAP block,GPR151 activ,MITF inh,FBW7 act,GPR151 conf act,GPR119 counter
O=C(O)c1cc(NC(=O)c2ccc(Cl)cc2Cl)cc(C(=O)O)c1,13,4,0,0,nt,nt
CCc1ccccc1OCC(=O)NCc1ccccc1,-5,5.8*,12,1,0,0
COC(=O)c1ccccc1Oc1ncc(Cl)cn1,-8,-2,10,0,nt,nt
CC1CCC2(CC1)NC(=O)N(CC(=O)NC(=O)NCc1ccccc1)C2=O (centres undefined),1,5.5*,17,0,0,-4
CC(C)NC(=O)CSc1nnc(NC(=O)C23CC4CC(CC(C4)C2)C3)s1,6,1,-12,0,nt,nt
CCOc1cc(/C=C2\C(=O)ON=C2C)cc(Br)c1OCC,5,0,24,0,nt,nt
CC1(C)Cc2cccc(OCC(=O)NC3=NCCS3)c2O1,-4,5.9*,-1,0,2,1
CCOc1cc(C#N)ccc1OCC(=O)NC(C)c1ccccc1 (centres undefined),2,13*,6,0,0,5
COc1ccc(C(=O)Nc2c(C)csc2C(=O)O)cc1,-3,4.9*,4,0,-1,4
COc1ccc(NCCC(=O)c2ccc([N+](=O)[O-])cc2)c(OC)c1,9,5.2*,3,0,-1,-10
COCCCNCCOCCOc1ccc(Cl)cc1C(C)(C)C,-1,-1,5,0,nt,nt
Cc1ccc(CN=Cc2c(NCc3ccc(C)cc3)nc3ccccn3c2=O)cc1,-16,5.3*,1,0,0,-1
CC(=O)C(Sc1nnc(Nc2ccc(C(C)C)cc2)s1)C(C)=O,-33,6.0*,9,0,0,-4
COC(=O)c1ccc(/C=C2\N=C(c3ccccc3)OC2=O)cc1,-7,0,-3,0,nt,nt
COc1ccc(C(=O)Nc2sc3c(c2C(N)=O)CCC(C)C3)c(OC)c1 (centres undefined),0,1,-2,0,nt,nt
O=C(O)CSc1nc2ccccc2n1CC(=O)N1CCOCC1,12,-1,17,0,nt,nt
O=C(OCc1cc(=O)oc2cc3c(cc12)CCC3)c1cc([N+](=O)[O-])ccc1NCCO,0,2,-8,0,nt,nt
CCOC(=O)CSC1=C(C#N)C(=O)NC(c2ccc(OC)cc2)S1 (centres undefined),-3,0,-2,0,nt,nt
Cc1ccc(C(C(=O)NC(C)(C)C)N(Cc2cccs2)C(=O)c2csnn2)o1 (centres undefined),3,0,16,1,nt,nt
CC(C)=CCN1CCN(Cc2ccc(-n3cccn3)cc2C)CC1CCO (centres undefined),-13,11*,8,0,0,0
COc1cc(C(=O)N2CCCc3ccccc32)cc(OC)c1OC,-1,1,10,0,nt,nt
COc1ccccc1N(CC(=O)N(C)C)S(C)(=O)=O,8,6.1*,16,0,1,17
Cc1ccc(NC(=O)CSc2cn(Cc3ccc(Cl)cc3)c3ccccc23)cc1,-7,1,-4,0,nt,nt
COc1ccc(C(=O)NCCc2sc(-c3ccccc3)nc2C)cc1,-5,5.2*,-7,0,0,1
Cc1cc(S(=O)(=O)NCc2ccncc2)c(C)cc1Br,32,0,13,1,nt,nt
SMILES,TEAD-YAP block,GPR151 activ,MITF inh,FBW7 act,GPR151 conf act,GPR119 counter
NS(=O)(=O)c1ccc(CNC(=O)Nc2ccc(Br)cc2Cl)cc1,-9,8.7*,12,0,-1,-14
CCN(CC(=O)N1CCC(Cc2ccccc2)CC1)S(=O)(=O)c1ccc(Cl)cc1,10,1,-6,0,nt,nt
O=C(Nc1ccccc1Cl)c1ccc([N+](=O)[O-])cc1Cl,0,1,9,0,nt,nt
CN(CC(=O)NN)S(=O)(=O)c1ccc(Cl)cc1,-9,6.3*,5,0,1,10
N#Cc1ccc(NN2C(=O)c3cc(Cl)c(Cl)cc3C2=O)c([N+](=O)[O-])c1,17,7.0*,7,0,0,-4
COc1ccc(CCn2c(C)c(C(C)=O)c3cc(OC(=O)c4cccc(Cl)c4)ccc32)cc1OC,-6,-1,-2,0,nt,nt
CC1(C)CC(=NNC(=O)c2ccncc2)CC(C)(C)N1,-2,0,-5,0,nt,nt
COC(=O)c1sc2ccccc2c1NC(=O)c1ccc(Oc2ccccc2)cc1,3,10*,-13,0,0,0
CCc1ccc(C(=O)COC(=O)c2cc3ccccc3oc2=O)cc1,-23,0,-33,0,nt,nt
COc1ccccc1CNS(=O)(=O)c1ccc2c(c1)oc(=O)n2C,2,5.9*,18,0,-1,-9
CC(C)C(c1nnnn1Cc1ccccc1)N1CCN(C2CCCC2)CC1 (centres undefined),4,9.0*,3,0,-1,-3
COc1ccc2cc3c(N)nn(C(=O)c4cccc(Cl)c4)c3nc2c1,-2,-2,-2,0,nt,nt
COc1ccc(S(=O)(=O)Nc2ccc(O)c(Br)c2)cc1,4,5.9*,1,0,1,12
Cn1c(=O)c2c(nc(SCc3ccccc3F)n2C)n(C)c1=O,7,4.9*,1,0,1,12
CCC(C)c1ccc(OCC(=O)Nc2cccc(C(=O)Nc3nccs3)c2)cc1 (centres undefined),-3,2,2,0,nt,nt
Cc1ccccc1-n1c(O)c(C=NCCCC(C)C)c(=O)[nH]c1=O,10,8.5*,-3,0,0,13
COC(=O)c1c(NC(=O)c2ccc(S(=O)(=O)N3CCCC(C)C3)cc2)sc2c1CCN(C(C)C)C2 (centres undefined),0,1,-15,0,nt,nt
COc1ccccc1NC(=O)N1CCC(c2nc(-c3cccc(C(F)(F)F)c3)no2)CC1,-4,11*,5,0,0,-10
O=C(Nc1ccc(-c2cn[nH]c2)cc1)C1CCc2ccccc2C1 (centres undefined),-4,5.4*,-5,0,0,8
Cc1ccc(S(=O)(=O)N2CCCC(N3CCOCC3)C2)s1 (centres undefined),-2,6.3*,5,0,0,4
O=C(NCc1cccnc1)c1ccc2nc(Nc3ncccn3)sc2c1,-32,1,-15,0,nt,nt
OC1CCC(Nc2ccc3ncc(-c4ccc5ccccc5c4)n3n2)CC1 (centres undefined),0,1,-15,0,nt,nt
Cn1c(-c2ccccc2)cnc1NCc1ccc(F)cc1,-3,2,26,0,nt,nt
COc1cc(/C=N/N=C2/C(=O)Nc3ccccc32)cc(OC)c1O,2,3,-8,0,nt,nt
